Only some compounds are listed: those with a hit (about 9.2% of all), similar ones and a draw of the others.
ELG1 genotoxic = qHTS screen for small molecules that induce genotoxicity in human embryonic kidney (HEK293T) cells expressing luciferase-tagged ELG1. Potency, µM (highest dose often 46 µM), most hits filed as activators. HEK293T ELG1-luciferase reporter, luminescence, 16 h. 330,000 compounds, 1.3% hits; further: nearly all actives have a fitted effect of over 60% in size
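Genotoxic stress is detected as increased luminescence from luciferase-tagged ELG1 in HEK293T cells, measured with ONE-Glo after a 16 hr treatment at 37 °C.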
Rab9 prom act = qHTS Assay for Rab9 Promoter Activators. Huh7 Rab9 promoter-luciferase reporter, luminescence, 24 h. 320,000 compounds, 2.8% hits. Potency, µM (doses to about 9.22 µM), usual class: activators; further: nearly all actives have a fitted effect of over 60% in size
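Using Huh7 cells stably transfected with Rab9 promoter–luciferase, compounds were incubated 24 h at 37 °C, 5% CO2; luciferase luminescence was read 10 min after reagent addition.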
ELG1 DNA repair = qHTS screen for small molecules that inhibit ELG1-dependent DNA repair in human embryonic kidney (HEK293T) cells expressing luciferase-tagged ELG1. 330,000 compounds, 2.3% hits. Potency, µM (top dose mostly 46.1 µM), most hits filed as inhibitors. HEK293T ELG1-luciferase reporter, luminescence, 16 h; DNA damage induced by 5-fluorouridine. AID 504467, 2011; further: nearly all actives have a fitted effect of over 55% in size
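HEK293T cells expressing luciferase-tagged ELG1 (2,000/well) received 5-Fluorouridine plus compound or DMSO for 16 hr at 37 °C. Luciferase was read by ONE-Glo luminescence after 30 min at room temperature.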
NPC1 promoter act = qHTS Assay for NPC1 Promoter Activators; Huh7 NPC1 promoter luciferase reporter, 24 h; Potency, µM (highest dose often 9.22 µM), usual class: activators; 320,000 compounds, 2.4% hits; further: nearly all actives have a fitted effect of over 60% in size
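Cells: Huh7 expressing luciferase under the NPC1 promoter, 1500/well. Seeded 2 h, compound added, incubated 24 h at 37 °C. Luciferase reagent, 10 min ambient, then luminescence.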
SMN2 splice enh = qHTS Assay for Enhancers of SMN2 Splice Variant Expression; Potency, µM (series often up to 46.1 µM), actives largely listed as activators; 210,000 compounds, 2.8% hits; HEK293 SMN2-luciferase splicing reporter, luminescence, 30-36 h; further: nearly all actives have a fitted effect of over 55% in size
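qHTS luciferase splicing reporter: luminescence rises when SMN2 exon 7 is included in transfected HEK293 cells. Compound exposure lasted 30-36 h at 37C, with 4.5 mM final sodium butyrate as control, followed by a ONE-Glo read.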
FLuc counter = qHTS profiling assay for firefly luciferase inhibitor/activator using purifed enzyme and Km concentrations of substrates (counterscreen for miR-21 project) | purified FLuc, Km substrates, luminescence inhibition | Potency, µM (highest dose often 57.5 µM), actives largely listed as inhibitors | 360,000 compounds, 6.9% hits; further: nearly all actives have a fitted effect of over 55% in size
Target sequence (P08659 whole entry, looked up): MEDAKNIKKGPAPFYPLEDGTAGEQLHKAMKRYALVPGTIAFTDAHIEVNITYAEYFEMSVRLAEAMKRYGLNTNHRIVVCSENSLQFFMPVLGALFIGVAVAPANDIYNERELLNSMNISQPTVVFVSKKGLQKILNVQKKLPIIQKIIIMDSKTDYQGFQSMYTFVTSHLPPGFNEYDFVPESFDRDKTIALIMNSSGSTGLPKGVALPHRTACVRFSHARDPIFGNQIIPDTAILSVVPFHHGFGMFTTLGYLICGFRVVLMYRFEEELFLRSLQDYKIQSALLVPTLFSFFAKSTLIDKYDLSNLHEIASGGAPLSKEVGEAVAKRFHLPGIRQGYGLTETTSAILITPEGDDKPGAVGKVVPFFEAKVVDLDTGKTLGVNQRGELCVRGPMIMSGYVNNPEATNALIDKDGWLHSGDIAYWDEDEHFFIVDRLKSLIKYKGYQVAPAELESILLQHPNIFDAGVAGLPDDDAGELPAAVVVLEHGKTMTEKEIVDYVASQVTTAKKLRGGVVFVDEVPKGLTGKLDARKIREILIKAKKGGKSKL
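Biochemical qHTS of compounds, final roughly 60 µM downward over six points, against 10 nM purified firefly luciferase using Km concentrations of substrates (10 uM D-luciferin, 10 uM ATP) in Tris acetate pH 7.5 buffer; luminescence output.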
Hits are given with their value; [ ] = remark or other dose. The call rests on the fitted dose curve; in most records, active means well fitted curve in the direction sought with a large enough effect; inconclusive means small, poorly fitted or top-dose-only effect, or another doubt; inactive means no such curve, though single readings can be large; an effect the other way counts as inactive or inconclusive.

For CC(=O)c1sc(NC(=O)c2ccccc2F)nc1C the results were ELG1 genotoxic 2.91µM, Rab9 prom act 0.447µM, ELG1 DNA repair inconclusive, NPC1 promoter act 1.41µM, SMN2 splice enh 3.16µM and FLuc counter 4.78µM.
For C=C(C)COc1ccc2c(C)c(CC(=O)OC)c(=O)oc2c1C the results were ELG1 genotoxic 9.2µM, Rab9 prom act inconclusive, ELG1 DNA repair inconclusive, NPC1 promoter act inconclusive, SMN2 splice enh inactive and FLuc counter 9.53µM.
Screening Clc1ccc(-c2cnn3c(-c4ccncc4)ccnc23)cc1 returned ELG1 genotoxic inactive, Rab9 prom act 0.35µM, ELG1 DNA repair inconclusive, NPC1 promoter act 0.5µM, SMN2 splice enh 3.2µM and FLuc counter 0.95µM.
For Cc1ccc(S(=O)(=O)Nc2nc(-c3ccc(F)cc3)cs2)cc1 the results were ELG1 genotoxic inactive, Rab9 prom act inactive, ELG1 DNA repair inactive, NPC1 promoter act inactive and FLuc counter inactive.
CCOc1ccc(NC(=O)CSc2nc3ccccc3c(=O)n2CCC(=O)NC2CCCCC2)cc1 was read as FLuc counter inactive.
For CCc1cc2cc(C(=O)Nc3ccc(F)cc3)sc2s1 the results were ELG1 genotoxic inactive, Rab9 prom act 2.5µM, ELG1 DNA repair inconclusive, NPC1 promoter act inconclusive, SMN2 splice enh inactive and FLuc counter inconclusive.
For Cc1[nH]n2cnnc2c(=O)c1Br the results were ELG1 genotoxic inactive, Rab9 prom act inactive, ELG1 DNA repair inactive, NPC1 promoter act inactive and FLuc counter inactive.
CCc1ccc(-n2c(=O)c3c(C)c(C(=O)N(C)C)sc3n(Cc3ccccc3C#N)c2=O)cc1 was read as FLuc counter inactive.
Screening CC1CCc2c(sc(NC(=O)CSc3nc(N)cc(=O)[nH]3)c2C(N)=O)C1 (stereo not given) returned ELG1 genotoxic inactive, Rab9 prom act inactive, ELG1 DNA repair inactive, NPC1 promoter act inactive and FLuc counter 16.9µM.
Cc1ccc(SCCC(=O)N2CCOCC2)cc1 was read as ELG1 genotoxic inactive, Rab9 prom act inactive, ELG1 DNA repair inconclusive, NPC1 promoter act inactive, SMN2 splice enh inconclusive and FLuc counter inconclusive.
Screening CCCN(CCC)C(=O)CN1C(=O)CSc2ccc(S(=O)(=O)N3CCC(C)CC3)cc21 returned SMN2 splice enh inactive and FLuc counter inactive.
`CCOc1ccccc1C(=O)N(Cc1ccc(N(C)C)cc1)CC1CCCO1` (stereo not given) gave SMN2 splice enh inactive and FLuc counter inactive.
`CCN1CCN(Cc2ccc(OC)c(OCc3ccccc3)c2)CC1` gave SMN2 splice enh inactive and FLuc counter inactive.
Screening O=C(NNc1nc(=O)c2cccnc2s1)c1ccccc1O returned ELG1 genotoxic inactive, Rab9 prom act inactive, ELG1 DNA repair 15µM, NPC1 promoter act inactive, SMN2 splice enh inactive and FLuc counter inconclusive.
For c1ccc(CSc2ccc(-c3ccc4c(c3)OCO4)nn2)cc1 the results were ELG1 genotoxic inconclusive, Rab9 prom act 3.16µM, ELG1 DNA repair inconclusive, NPC1 promoter act 3.55µM, SMN2 splice enh 17.8µM and FLuc counter 2.69µM.
O=C(COC(=O)c1ccco1)c1ccc(F)cc1 was read as ELG1 genotoxic inconclusive, Rab9 prom act inactive, ELG1 DNA repair inactive, NPC1 promoter act inactive and FLuc counter 2.69µM.
`COc1cc(/C=N/NC(=O)c2csc3c2CCCC3)ccc1OCCN1CCOCC1` gave ELG1 genotoxic inactive, Rab9 prom act inactive, ELG1 DNA repair inactive, NPC1 promoter act inactive and FLuc counter inactive.
CSc1ccc(NC(=O)Nc2ccccc2C(N)=O)cc1 was read as ELG1 genotoxic inconclusive, Rab9 prom act inconclusive, ELG1 DNA repair inconclusive, NPC1 promoter act inconclusive and FLuc counter 1.1µM.
For CO[C@@H]1C=CO[C@]2(C)Oc3c(C)c(O)c4c(O)c(c(C=NN5CCN(C)CC5)c(O)c4c3C2=O)NC(=O)C(C)=CC=C[C@H](C)[C@H](O)[C@H](C)[C@H](O)[C@H](C)[C@H](OC(C)=O)[C@H]1C the results were SMN2 splice enh inactive.
`CC(C)Oc1ccc(C(=O)NC2CCCCC2)cc1` gave ELG1 genotoxic 18µM, Rab9 prom act 4µM, ELG1 DNA repair inconclusive, NPC1 promoter act 2.8µM, SMN2 splice enh inconclusive and FLuc counter 11µM.
For Oc1c(Cl)cc(Cl)cc1/C=N/NC(=S)NC1CC2C=CC1C2 (stereo not given) the results were ELG1 genotoxic inactive, Rab9 prom act inactive, ELG1 DNA repair 14.6µM, NPC1 promoter act inactive and FLuc counter inconclusive.
For COc1cccc(NC(=O)c2cc([N+](=O)[O-])ccc2NC(=O)CNCC2CCCO2)c1 (stereo not given) the results were ELG1 genotoxic inactive, Rab9 prom act inactive, ELG1 DNA repair 9.2µM, NPC1 promoter act inactive, SMN2 splice enh inactive and FLuc counter inactive.
For Cc1ccc(C(=O)Nc2nc3ccccc3s2)s1 the results were ELG1 genotoxic inconclusive, Rab9 prom act 0.4µM, ELG1 DNA repair inconclusive, NPC1 promoter act 0.63µM, SMN2 splice enh inactive and FLuc counter 0.54µM.
For Cc1ccc(C(=O)N/C(=C\c2ccco2)C(=O)NCCc2c[nH]c3ccccc23)cc1 the results were ELG1 genotoxic inactive, Rab9 prom act inactive, ELG1 DNA repair inactive, NPC1 promoter act inactive, SMN2 splice enh inactive and FLuc counter 15.1µM.
Screening COc1ccc(N=C2S/C(=C\c3cc(C)n(C)c3C)C(=O)N2CC(C)C)cc1 returned ELG1 genotoxic inactive, Rab9 prom act inactive, ELG1 DNA repair inconclusive, NPC1 promoter act inactive, SMN2 splice enh inactive and FLuc counter inactive.
For Cc1ccc(S(=O)(=O)Oc2ccc(N3C(=O)C4C5CCC(C5)C4C3=O)cc2)cc1 (stereo not given) the results were ELG1 genotoxic inactive, Rab9 prom act inactive, ELG1 DNA repair 8.2µM, NPC1 promoter act inactive, SMN2 splice enh inactive and FLuc counter inactive.
Screening C=CCSc1n[nH]c(-c2ccc(OCCC)cc2)n1 returned ELG1 genotoxic 4.6µM, Rab9 prom act 2µM, ELG1 DNA repair inconclusive, NPC1 promoter act 2.5µM, SMN2 splice enh 11µM and FLuc counter 11µM.
O=C(c1ccccc1-c1nc2ccccc2[nH]1)N1CCCCC1 was read as ELG1 genotoxic inactive, Rab9 prom act inactive, ELG1 DNA repair inactive, NPC1 promoter act inactive, SMN2 splice enh inactive and FLuc counter inactive.
For N=C1/C(=C/c2cccn2CCOc2ccccc2)C(=O)N=C2SC=C(c3ccccc3)N12 the results were ELG1 genotoxic inactive, Rab9 prom act inactive, ELG1 DNA repair 18µM, NPC1 promoter act inactive, SMN2 splice enh inactive[1.84 µM] and FLuc counter inactive.

Bioassay records deposited in PubChem BioAssay by National Center for Advancing Translational Sciences (NCATS).
